Hits are enriched below; roughly 21% of the tested compounds scored in any of these assays.
Pf growth 96h – inhibits malaria parasite growth, 96 h. P. falciparum luciferase reporter growth, 96 h. AID 504834. Potency, µM (series often up to 28.7 µM), for the others: at the top dose activity change, negative = inhibition, actives largely listed as inhibitors. 320,000 tested, 6.9% active; further: potency means the concentration at half of the fitted maximal effect; on the % scale 0 is the no-effect control and ±100 the full control effect
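Erythrocytes infected with luciferase-expressing P. falciparum were dispensed at 2% hematocrit and 0.05% parasitemia (final), then incubated with compounds 96 hours at 37 C in 5% CO2. Luminescence after detection reagent addition reported growth.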
Giardia FBPA inh – inhibitors of Giardia lamblia fructose-1,6-bisphosphate aldolase | A8B2U2 | purified Giardia FBPA | 290,000 tested, 0.71% active | Potency, µM (top dose mostly 59.6 µM), inactives show at the highest dose activity, negative = inhibition, actives largely listed as inhibitors | AID 2451; further: potency means the concentration at half of the fitted maximal effect; on the % scale 0 is the no-effect control and ±100 the full control effect; nearly all actives have a fitted effect of over 55% in size
Target sequence (A8B2U2 whole entry, looked up): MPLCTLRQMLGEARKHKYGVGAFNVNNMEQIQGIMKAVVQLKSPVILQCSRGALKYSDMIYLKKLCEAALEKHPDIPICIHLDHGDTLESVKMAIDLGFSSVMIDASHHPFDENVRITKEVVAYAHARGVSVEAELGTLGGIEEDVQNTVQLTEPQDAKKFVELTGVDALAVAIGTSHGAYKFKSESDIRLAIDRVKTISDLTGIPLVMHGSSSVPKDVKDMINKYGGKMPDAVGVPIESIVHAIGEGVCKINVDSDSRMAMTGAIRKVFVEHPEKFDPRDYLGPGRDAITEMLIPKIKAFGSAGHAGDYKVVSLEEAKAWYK
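40 nM FBPA preincubated 10 min at RT with compound (up to 57.5 uM final), then substrate plus GAPDH/TPI/NAD/arsenate coupling and diaphorase/resazurin added. Fluorescence read after 20 min at RT, 525/598 nm.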
Shiga toxin inh – inhibitors of Shiga toxin in Vero cells; Vero cells, Shiga toxin protein synthesis inhibition reporter; inhibition, % at 38.7 µM; 290,000 tested, 9.2% active; AID 2315; in the data active means inhibition mostly above about 28%, no sharp cut-off; inactive means mostly below about 43%; further: 0% is about no effect
CHX counter – counter-screen hit for Shiga toxin inhibitors, cycloheximide | 300,000 tested, 12% active | AID 2314 | max response, % | cell reporter, cycloheximide protein synthesis inhibition counterscreen; in the data active means max response mostly above about 13%, no sharp cut-off; inactive means mostly below about 14%; further: read at 38.3 µM for the half of the compounds with a filed dose; 0% is about no effect
NS1 inh – blocks influenza NS1 protein function; Potency, µM (series often up to 46.1 µM), for inactives: at the highest dose activity, positive = more growth; 270,000 tested, 0.4% active; calls by dose curve; further: potency means the concentration at half of the fitted maximal effect; actives are rising curves; nearly all actives have a fitted effect of over 50% in size
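Recovery from NS1-induced slow growth read by OD600 in budding yeast switched to galactose assay medium (pH 6.0, -URA) at 1:100 dilution. Compound 23 nl per well; the matching strain lacking NS1 serves as control.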
Pf growth 48h – P. falciparum growth inhibition at 48 hours (one generation); AID 504832; 310,000 tested, 5.9% active; P. falciparum luciferase growth in erythrocytes, 48 h; Potency, µM (doses to about 28.7 µM), for inactives: at the top dose activity change, negative = inhibition, hits mostly inhibitors; further: potency means the concentration at half of the fitted maximal effect; on the % scale 0 is the no-effect control and ±100 the full control effect
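Firefly luciferase activity from engineered P. falciparum reports growth; inhibitors lower the luminescent signal. Cultures contained 2% hematocrit erythrocytes at 0.1% final parasitemia.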
An asterisk follows results filed as active; [ ] = another dose, or the depositor's remark. Unless noted, the call rests on the fitted dose curve; in most records, active means well fitted curve in the direction sought with a large enough effect; inconclusive means small, poorly fitted or top-dose-only effect, or another doubt; inactive means no such curve, though single readings can be large; an effect the other way counts as inactive or inconclusive.

Results for c1sc2[n+](c1C13CC4CC(CC(C4)C1)C3)CCS2 ?
Pf growth 96h: 2.9µM*; Giardia FBPA inh: -2%; Shiga toxin inh: 11; CHX counter: -1; NS1 inh: 3%; Pf growth 48h: 2.3µM*

What do the screens show for `CCCCN(C)C(=S)Nc1ccc(Oc2ccccc2)cc1`?
Pf growth 96h: -13%; Giardia FBPA inh: 0%; Shiga toxin inh: 12; CHX counter: 22*; NS1 inh: -9%; Pf growth 48h: 0%

Results for COc1ccccc1NC(=O)CSc1nnc(COc2ccccc2OC)n1C ?
Pf growth 96h: -3%; Giardia FBPA inh: 5%; Shiga toxin inh: -12; CHX counter: -5; NS1 inh: -6%; Pf growth 48h: -10%

How did Cc1cc(NC(=O)CSc2nc3c(cc2C#N)CCC3)no1 do in these assays?
Pf growth 96h: -2%; Giardia FBPA inh: -10%; Shiga toxin inh: 97*; CHX counter: 29*; NS1 inh: 10%; Pf growth 48h: 131%

Results for CCCn1c(SCC(=O)N2CCc3ccccc32)nnc1-c1ccco1 ?
Pf growth 96h: inconclusive; Giardia FBPA inh: -21%; Shiga toxin inh: -12; CHX counter: 1; NS1 inh: -10%; Pf growth 48h: inconclusive

How did O=C(CCN1CCN(S(=O)(=O)c2ccc(Cl)cc2)CC1)Nc1ccc(F)cc1 do in these assays?
Pf growth 96h: 18%; Shiga toxin inh: -7; CHX counter: -3; NS1 inh: -21%; Pf growth 48h: -22%

How did COc1cc(/C=N\Nc2nc3ccccc3o2)cc(OC)c1OC do in these assays?
Pf growth 96h: 19%; Giardia FBPA inh: -18%; Shiga toxin inh: 110*; CHX counter: 40*; NS1 inh: 3%; Pf growth 48h: 42%

Results for Cc1nsc(Nc2ccccc2)c1C#N ?
Pf growth 96h: inconclusive; Giardia FBPA inh: 2%; Shiga toxin inh: -24; CHX counter: 2; Pf growth 48h: 9%

How did CCOC(=O)c1cnc2ccc(OCC)cc2c1NCc1cccnc1 do in these assays?
Pf growth 96h: 6.6µM*; Giardia FBPA inh: inconclusive; Shiga toxin inh: 42*; CHX counter: 27*; NS1 inh: -21%; Pf growth 48h: inconclusive

What do the screens show for `CCOc1cc(/C=N/N=C(\N)c2nonc2N)cc(Br)c1OCc1cccc2ccccc12`?
Giardia FBPA inh: 1%; Shiga toxin inh: -11; CHX counter: -2; NS1 inh: 2%; Pf growth 48h: -2%

What do the screens show for `Cc1cc(=O)oc2ccc(OCC(=O)N(Cc3ccc(F)cc3)Cc3ccco3)cc12`?
Pf growth 96h: inconclusive; Giardia FBPA inh: 5%; Shiga toxin inh: 76*; CHX counter: 47*; NS1 inh: -44%; Pf growth 48h: 10µM*

What do the screens show for `O=C(NC(=S)Nc1cccc(CO)c1)c1ccc(-c2ccccc2)cc1`?
Pf growth 96h: 91%; Giardia FBPA inh: -9%; Shiga toxin inh: 64*; CHX counter: 25*; NS1 inh: 22%; Pf growth 48h: 64%

How did Cc1cccc(C(=O)N2CCc3cc(-c4nc(NC(=O)Cn5nnc6ccccc6c5=O)sc4C)ccc32)c1 do in these assays?
Pf growth 96h: 56%; Giardia FBPA inh: 0%; Shiga toxin inh: -4; CHX counter: 3; NS1 inh: inconclusive; Pf growth 48h: 7%

What do the screens show for `O=C(CCN1C(=O)C2CC=C(Cl)CC2C1=O)NCc1ccccc1` (stereo unspecified)?
Pf growth 96h: -29%; Giardia FBPA inh: 3%; Shiga toxin inh: -1; CHX counter: 1; NS1 inh: 2%[9.22 µM]; Pf growth 48h: 2%

What do the screens show for `Cc1cc(C)c2[nH]c(=O)c(C(c3nnnn3C3CCCC3)N3CCOCC3)cc2c1` (stereo unspecified)?
Pf growth 96h: inconclusive; Giardia FBPA inh: -4%; Shiga toxin inh: -15; CHX counter: -5; NS1 inh: -6%; Pf growth 48h: 3%

Results for CCC(c1nnnn1C(C)(C)CC)N(CCCO)Cc1cc2cc(C)cc(C)c2[nH]c1=O (stereo unspecified) ?
Pf growth 96h: 10µM*; Giardia FBPA inh: 11%; Shiga toxin inh: -11; CHX counter: -2; NS1 inh: -71%; Pf growth 48h: 8.3µM*

Results for COc1ccccc1C(=O)C1CCCN(C(=O)CCC(=O)c2ccccc2)C1 (stereo unspecified) ?
Pf growth 96h: inconclusive; Giardia FBPA inh: 0%; Shiga toxin inh: 22; CHX counter: 12*; NS1 inh: -3%; Pf growth 48h: 4%

What do the screens show for `O=C(CN1C(=O)NC(c2ccccc2)(c2ccccc2)C1=O)NC1CCCCC1`?
Pf growth 96h: -4%; Pf growth 48h: -20%

What do the screens show for `CCOC(=O)c1sc2nc(Cc3ccc(Cl)cc3)[nH]c(=S)c2c1C`?
Pf growth 96h: inconclusive; Giardia FBPA inh: 6%; Shiga toxin inh: -3; CHX counter: -8; NS1 inh: 3%; Pf growth 48h: inconclusive

What do the screens show for `CCOCc1cnc(C)nc1NCC(=O)c1c(C)[nH]c2cc(C)ccc12`?
Pf growth 96h: 0.29µM*; Giardia FBPA inh: 17%; Shiga toxin inh: 17; CHX counter: -1; NS1 inh: 0%; Pf growth 48h: 0.83µM*

What do the screens show for `Cc1ccc([N+](=O)[O-])cc1S(=O)(=O)Nc1cccc(-c2ccc(N3CCCC3)nn2)c1`?
Pf growth 96h: 27%; Pf growth 48h: 41%

How did Cc1cccc(/C(N)=N/OC(=O)Cc2cccs2)c1 do in these assays?
Pf growth 96h: 138%; Giardia FBPA inh: 7%; Shiga toxin inh: 96*; CHX counter: 68*; NS1 inh: 1%; Pf growth 48h: 178%

Results for Cc1ccc(Cn2ccsc2=NC(=O)CCl)cc1 ?
Pf growth 96h: inconclusive; Giardia FBPA inh: 4%; Shiga toxin inh: 45*; CHX counter: 32*; Pf growth 48h: inconclusive

Results for Cc1ccc(Nc2cc(C)nc3ncnn23)c(C)c1 ?
Pf growth 96h: 1.5µM*; Giardia FBPA inh: -3%; CHX counter: -1; NS1 inh: -1%; Pf growth 48h: -10%
